Results taken from PubChem BioAssay (EPA / NIEHS).
Inconclusive results are not listed. The source made the active and inactive calls. Rule for the calls, unless noted: active = hit-call score of the fitted dose curve at least 0.9, where 1 is the maximum; inactive = score below 0.9.

What was measured:
[1] = APR_HepG2_CellCycleArrest_1hr: Apredica 1-hour HepG2 Assay for Cell Cycle Arrest (AID 2282666); conditions: high-content imaging, actives raise or lower the signal
Summary of the method: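 HepG2 cells exposed for 1 h to 0.39–200 uM compound (0.5% DMSO). Fixed, Hoechst-stained nuclei imaged by ArrayScan; DNA content quantified by Cell Cycle analysis; bidirectional fit against DMSO.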

[2] = APR_HepG2_CellLoss_1hr: Apredica 1-hour HepG2 Assay for Cell Loss (AID 2282668); conditions: high-content imaging;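 note: curves fitted both ways against DMSO so gain or loss of cells counts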
Summary of the method: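 HepG2 cells were treated for 1 h with compound at 0.39–200 uM, in duplicate, in 0.5% DMSO. After formaldehyde fixation, Hoechst 33342-stained nuclei were imaged on an ArrayScan to count cells. Data were fitted bidirectionally versus DMSO.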

[3] = APR_HepG2_MicrotubuleCSK_1hr: Apredica 1-hour HepG2 Assay for Microtubule CSK Stabilty (AID 2282669); conditions: HepG2 microtubule cytoskeleton imaging, actives raise or lower the signal
Summary of the method: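 HepG2 cells exposed 1 h to 0.39–200 uM compound (0.5% DMSO, duplicates), then formaldehyde-fixed, permeabilized and immunostained for alpha-tubulin with Hoechst nuclei. Imaged by ArrayScan high-content analysis; bidirectional fit versus DMSO.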

[4] = APR_HepG2_p53Act_1hr: Apredica 1-hour HepG2 Assay for p53 Activation (AID 2282671); conditions: high-content imaging, actives raise or lower the signal
Summary of the method: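 HepG2 cells treated 1 h with compound at 0.39–200 uM (10 concentrations, duplicate) in 0.5% DMSO. Formaldehyde-fixed, permeabilised cells immunostained for p53 with Hoechst 33342; high-content imaging, bidirectional fit versus DMSO.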

[5] = APR_HepG2_MitoticArrest_1hr: Apredica 1-hour HepG2 Assay for Mitotic Arrest (AID 2282672); conditions: high-content imaging, actives raise or lower the signal
Summary of the method: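 HepG2 cells exposed 1 hr to compounds at 0.39–200 uM (0.5% v/v DMSO final), then fixed in 3.7% formaldehyde and immunostained for phospho-histone H3 with Hoechst 33342. Mitotic arrest scored by automated fluorescence imaging, fitted bidirectionally versus DMSO.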

[6] = APR_HepG2_P-H2AX_1hr: Apredica 1-hour HepG2 Assay for H2AX Phosphorylation (AID 2282673); conditions: high-content imaging, actives raise or lower the signal
Summary of the method: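 HepG2 dosed 1 hr at 0.39-200 uM (0.5% DMSO final), duplicate. Fixed in 3.7% formaldehyde, Triton permeabilized, immunostained for phospho-histone H2A.x (1:200) with Hoechst 33342; ArrayScan 20x imaging, bidirectional fit vs DMSO.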

[7] = APR_HepG2_MitoMass_1hr: Apredica 1-hour HepG2 Assay for Mitochondrial Mass (AID 2282674); conditions: high-content imaging, actives raise or lower the signal
Summary of the method: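 HepG2 cells dosed 1 hr with 0.39-200 uM compound (0.5% DMSO), duplicate wells. Mitochondria stained with 250 nM MitoTracker Red CMXRos for 30 min before formaldehyde fixation, imaged at 20x by ArrayScan; bidirectional fit versus DMSO.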

[8] = APR_HepG2_MitoMembPot_1hr: Apredica 1-hour HepG2 Assay for Mitochondrial Membrane Potential (AID 2282675); conditions: imaging, actives raise or lower the signal
Summary of the method: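 HepG2 cells dosed 1 hour with 0.39–200 uM compound in duplicate, 0.5% DMSO final. MitoTracker Red CMXRos (250 nM, 30 min) loaded before formaldehyde fixation; fluorescence quantified by high-content imaging, bidirectional fitting versus DMSO.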

[9] = ACEA_ER_80hr: ACEA Biosciences xCELLigence Real-Time Cell Analysis on Estrogen Receptor Agonism for Proliferation (AID 2282667; active = hit-call score of the fitted dose curve at least 0.9, where 1 is the maximum); conditions: T47D proliferation, impedance (xCELLigence), 80 h
Summary of the method: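 Real-time impedance growth kinetics of human T-47D breast cells read 80 h after dosing, gain-of-signal fitted relative to DMSO. Compounds: 1:4 serial series, top final concentration 100 uM, n = 2.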

[10] = APR_HepG2_NuclearSize_1hr: Apredica 1-hour HepG2 Assay for Nuclear Size (AID 2282670); conditions: high-content imaging, actives raise or lower the signal
Summary of the method: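 HepG2 cells dosed 1 hr with 0.39–200 uM compound (0.5% DMSO), formaldehyde-fixed, Hoechst 33342-stained and imaged at 20x; nuclear diameter from nuclear stain, fitted bidirectionally against DMSO.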

Measured: AC50

O=S(=O)(O)C(F)(F)C(F)(F)C(F)(F)C(F)(F)C(F)(F)C(F)(F)C(F)(F)C(F)(F)F
not listed: [9] | [10]
inactive: all other assays above

CNC(=O)CSP(=S)(OC)OC
inactive: [1] | [9] | [3] | [6] | [7] | [8]

Cc1cc(C)nc(NC(=O)NS(=O)(=O)c2ccccc2C(=O)OC2COC2)n1
not listed: [5] | [9] | [10]
inactive: all other assays above

CNC(=O)/C=C(\C)OP(=O)(OC)OC
inactive: [1] | [9] | [3] | [6] | [7] | [8]

N#CN
not listed: [2] | [4]
inactive: all other assays above

COP(=S)(OC)Oc1ccc(SC)c(C)c1
active: [8] 59.1 µM
not listed: [2] | [5] | [9]
inactive: all other assays above

CC1(c2ccc(Oc3ccccc3)cc2)OC(=O)N(Nc2ccccc2)C1=O (stereo not drawn)
not listed: [5] | [9]
inactive: all other assays above

O=[N+]([O-])c1c(Cl)c(Cl)c(Cl)c(Cl)c1Cl
not listed: [9]
inactive: all other assays above

C[C@H]1[C@H](c2ccc(Cl)cc2)SC(=O)N1C(=O)NC1CCCCC1
not listed: [2] | [5] | [9]
inactive: all other assays above

O=[N+]([O-])/N=C1\NCCN1Cc1ccc(Cl)nc1
not listed: [4] | [5] | [10]
inactive: all other assays above

Oc1cc(Cl)ccc1Oc1ccc(Cl)cc1Cl
active: [1] 118 µM | [2] 114 µM | [6] 99.8 µM | [7] 170 µM
inactive: [3] | [4] | [8]

CCCN(CCC)c1c([N+](=O)[O-])cc(C(F)(F)F)cc1[N+](=O)[O-]
not listed: [4] | [10]
inactive: all other assays above

Cc1[nH]c(=O)n(C(C)(C)C)c(=O)c1Cl
not listed: [2] | [4] | [10]
inactive: all other assays above

COc1nn(CSP(=S)(OC)OC)c(=O)s1
not listed: [2] | [9]
inactive: all other assays above

N#Cc1c(Cl)c(Cl)c(Cl)c(C#N)c1Cl
inactive: [1] | [3] | [10] | [4]
active: [6] 3.46 µM | [7] 5.34 µM | [8] 61.5 µM

O=C(O)C(F)(F)C(F)(F)C(F)(F)C(F)(F)C(F)(F)C(F)(F)C(F)(F)F
not listed: [9] | [10]
inactive: all other assays above

Clc1ccccc1-c1nnc(-c2ccccc2Cl)nn1
not listed: [4] | [5] | [10]
inactive: all other assays above

CCOC1Oc2ccc(OS(C)(=O)=O)cc2C1(C)C (stereo not drawn)
inactive: [1] | [9] | [3] | [6] | [7] | [8]

Oc1ccc(Cl)cc1Cc1ccccc1
inactive: [3] | [4] | [7] | [8]
active: [1] 114 µM | [2] 118 µM | [6] 110 µM

O=C(NC(=O)c1c(F)cccc1F)Nc1ccc(OC(F)(F)C(F)OC(F)(F)F)c(Cl)c1 (stereo not drawn)
inactive: [1] | [9] | [3] | [6] | [7] | [8]

CCC(C)(C)C(=O)OC1=C(c2ccc(Cl)cc2Cl)C(=O)OC12CCCCC2
not listed: [2] | [5] | [9]
inactive: all other assays above

C#CCN1C(=O)COc2cc(F)c(N3C(=O)C4=C(CCCC4)C3=O)cc21
not listed: [4] | [5] | [10]
inactive: all other assays above

COc1cc(OC)nc(NC(=O)NS(=O)(=O)c2cc(NC=O)ccc2C(=O)N(C)C)n1
not listed: [5] | [9] | [10]
inactive: all other assays above

COC(=O)c1ccccc1CS(=O)(=O)NC(=O)Nc1nc(OC)cc(OC)n1
not listed: [5] | [9] | [10]
inactive: all other assays above

COP(=O)(OC)OC=C(Cl)Cl
inactive: [1] | [9] | [3] | [6] | [7] | [8]
